# Measurements as given in ChEMBL document CHEMBL3988442, “University of Dundee, Small-Polar-MMV Screening Library” (2021).
# Out of some 48,000 compounds screened, about 13,000 (27%) showed an effect of 50% or more. This is one part of the list.
# Tested on: Wolbachia pipientis
# Test: Anti-Wolbachia Cell-Based Screen
# Format: functional
# Design: scale not given: in the data most compounds retested in dose-response had high values
# Settings: 5 µM
row,SMILES,Percent Effect
1,COCC(=O)N1CC[C@@H]2CN(Cc3ccccc3)S(=O)(=O)[C@@H]2CC1,-9.3%
2,CSCc1cc(F)ccc1CNCc1ncc[nH]1,108.7%
3,CC(C(=O)N(C)C1CCCCC1)S(=O)(=O)Cc1csc(-c2cccs2)n1 (stereo unspecified),-23.89%
4,Cc1ccc(NC2CCN(C(=O)Cc3cccc(F)c3)CC2)nn1,5.367%
5,COc1ncccc1NC(=O)NCC(O)c1ccc(F)cc1F (stereo unspecified),0.8108%
6,Cc1cc(C(=O)NCCN2CCCCC2C)nn1C(C)(C)C (stereo unspecified),107.2%
7,O=C(O)C(F)(F)F.O=S(=O)(C1CC1)N1CCO[C@H]2[C@@H](Oc3ncccc3F)CC[C@@H]21,120.5%
8,O=C(Nc1ccccc1)N1CCc2nc(C(=O)N3CCCC3)sc2CC1,124.8%
9,CC(C)(O)CN1CCN(C(=O)c2ccn(-c3cccc(F)c3)n2)CC1,-183.4%
10,Cc1ccc(N2CC[C@H]3O[C@H](C(=O)N4CCCCO4)CC[C@H]32)nn1.O=C(O)C(F)(F)F,105.7%
11,O=C(CCc1cnn(-c2ccccc2)c1)N1CCCC(n2cccn2)C1 (stereo unspecified),-6.718%
12,O=C(Nc1cc(C2CCOCC2)[nH]n1)c1ccc(Cl)cn1,-26.34%
13,Cc1cc(CN(CCCO)c2ccccc2)on1,-3.081%
14,Cc1nn(-c2ccccn2)c(C)c1[C@@H]1C=C[C@@H](NC(=O)CCC(=O)O)C1,-2.847%
15,CC(CNC(=O)c1cccnc1O)Cn1cccn1 (stereo unspecified),-0.5981%
16,CCC(NC(=O)c1cnc(N(C)C)nc1C)c1ccc(S(C)(=O)=O)cc1 (stereo unspecified),-15.6%
17,Cc1cccc(C)c1OCC(=O)Nc1cccn(C)c1=O,-11.46%
18,CC(=O)N1CCN(C2CCCCc3ccccc32)CC1 (stereo unspecified),-7.249%
19,CCc1ccc(CNC(=O)c2ccc(N3CCOC3=O)cc2)s1,-4.456%
20,O=C(NCCNc1ncccn1)N1CCc2ccccc2C1,8.02%
21,CC(C)n1cc(CN2CCCN(C(=O)CC3CCCCC3)CC2)cn1,102.4%
22,CC(C)Oc1ncc(C(=O)N2CCC(N(C)C)CC2)cc1Cl,-24.51%
23,N#Cc1ccc(CN2CCCCC2Cn2cncn2)cc1 (stereo unspecified),10.73%
24,O=C(c1csc(-c2ncccn2)n1)N1CCN(C2CCCC2)CC1,-8.107%
25,NC(=O)CN1CCC(c2cc(C(F)(F)F)n3ccnc3n2)CC1,134.1%
26,O=C1NCCCCC1NS(=O)(=O)N1CCCCC1 (stereo unspecified),30.79%
